# Assay results reported in PubChem BioAssay (Tox21).
# Records with an inconclusive call do not appear. The source made the active and inactive calls. The call rests on the fitted dose curve; in most records, active means well fitted inhibition curve with a large enough effect in the signal ratio in the repeat runs (not every such curve was filed as active); inconclusive means weak or mixed curves, or effect the other way; inactive means flat fitted curve, though single readings scatter; the % refers to the signal ratio.
# Assay: cAMP Responsive Elements (CRE) small molecule antagonists, cell-based qHTS assay (AID 1963591)
# Settings: CRE-bla HEK293T, beta-lactamase FRET ratio; series mostly up to 92.4 µM; activity change, negative = inhibition: at the top concentration
# Description: U.S. Tox21 Program National Center for Advancing Translational Sciences [NCATS] Division of Preclinical Innovation [DPI] U.S. Environmental Protection Agency [EPA] National Institutes of Environmental Health Sciences [NIEHS] National Toxicology Program [NTP] U.S. Food and Drug Administration [FDA] Tox21 Assay Overview: CREB (cyclic-AMP Responsive Element Binding Protein) is a cellular transcription factor. It binds to certain DNA sequences called cAMP Responsive Elements (CRE) and regulates the transcription of the genes. […] This cell line can be used to find agonists/antagonists of the cyclic AMP signaling pathway. The activation of the report gene under culture conditions can be detected by fluorescence intensity. This cell line has been used to screen the Tox21 10K compound library to […].
# Tox21 Assay Protocol Summary: CRE-bla Hek 293T cells were suspended in assay medium (DMEM containing 10% dialyzed FBS, 0.1 mM NEAA, 1 mM sodium pyruvate and 25 mM HEPES) and dispensed at 2,000 cells/4 uL /well into 1536-well black wall/clear bottom plates using a Multidrop Combi (ThermoFisher Scientific, Waltham, MA) dispenser. After the assay plates were incubated at 37 C/5% CO2 for 18 hrs, 23 nL of compounds dissolved in DMSO, positive controls or DMSO only was transferred to the assay plate by a pintool workstation (Kalypsys, San Diego, CA), followed by addition of 1 […] uL of 1.25uM NKH477 (0.25 uM as final concentration) in assay medium using a Flying Reagent Dispenser (Aurora Discovery, San Diego, CA). The plates were incubated at 37 C and 5% CO2 for 3 hrs. Then 1 uL of LiveBLAzer B/G FRET substrate (Invitrogen, Carlsbad, CA) was added to each well using Bioraptr Flying Reagent Dispenser (FRD, Aurora Discovery, San Diego, CA). The plates were incubated at room temperature for 2 h.
# On the % scale 0 is the no-effect control and ±100 the full control effect.
SMILES,"activity change, negative = inhibition",Potency
OC[C@H]1O[C@H](O[C@H]2O[C@H](CO)[C@@H](O)[C@H](O)[C@H]2O)[C@H](O)[C@@H](O)[C@@H]1O,0.297% (inactive),
COC(CC(C)CCCC(C)(C)O)OC (stereo not given),-0.488% (inactive),
CO[Si](CCCNCCC[Si](OC)(OC)OC)(OC)OC,-2.05% (inactive),
OCC(CO)(CBr)CBr,,inactive
C/C=C/c1ccc(OC)c(OC)c1,24.9% (inactive),
CC1=CCC(C(C)(C)O)CC1 (stereo not given),,inactive
CC(C)OC(=O)CCCCC(=O)OC(C)C,-0.617% (inactive),
CC(CCC(=O)O)C(=O)O (stereo not given),0.478% (inactive),
O=[N+]([O-])c1ccccc1Nc1ccccc1,-0.22% (inactive),
COC(=O)c1cc(Cl)ccc1NS(=O)(=O)C(F)(F)F,6.31% [at 42.4 µM] (inactive),
O=C(Nc1ccc([N+](=O)[O-])cc1)Nc1ccc([N+](=O)[O-])cc1 (tested in a mixture with another compound),3.56% [at 42.4 µM] (inactive),
CN(C)/N=N/c1nc[nH]c1C(N)=O,2.49% [at 42.4 µM] (inactive),
O=S(=O)(O)C(F)(F)F,2.2% (inactive),
C=CC(=O)O[C@H]1C[C@@H]2CC[C@@]1(C)C2(C)C,-12.1% (inactive),
C=C(C)[C@H]1CC=C(C)CC1,-9.43% (inactive),
C=C[Si](OC(=C)C)(OC(=C)C)OC(=C)C,7.87% (inactive),
O=C(O)c1ccco1,3.26% (inactive),
C=CC(C)CCC=C(C)C (stereo not given),0.671% (inactive),
ClCCCl,0.72% (inactive),
CC(C)c1ccc2c(C(C)C)cc(C(C)C)c(S(=O)(=O)O)c2c1,-3.45% (inactive),

SMILES,"activity change, negative = inhibition",Potency
CC1COc2ccccc2N1C(=O)C(Cl)Cl (stereo not given),,inactive
C=CCOCC(CO)(COCC=C)COCC=C,-1.47% [at 42.4 µM] (inactive),
Cc1cc(C)c(N)c(Cl)c1,-0.655% (inactive),
OCCOCCOCCOCCOCCO,,inactive
CCCCOC(=O)C(=O)OCCCC,10.1% (inactive),
NC(=O)c1ccccc1N,-2.65% (inactive),
CC(=O)NCc1c(I)c(NC(C)=O)c(I)c(C(=O)O)c1I,0.358% [at 42.4 µM] (inactive),
Cc1c(N)cccc1C(F)(F)F,-1.35% [at 42.4 µM] (inactive),
O=C(O)c1cccnc1C(=O)O,4.76% (inactive),
C=CC(C)(CCC=C(C)C)OC(=O)CC (stereo not given),7.76% (inactive),
CCCCCCCCCCCCCCCCI,-14.2% [at 18.9 µM] (inactive),
OC/C=C/CO,3.18% (inactive),
N=C(N)c1ccccc1,-17.7% (inactive),
CCC(CO)CO,-0.0538% (inactive),
Cc1nc2ccccc2s1,-1.23% (inactive),
N=C(N)c1ccc2cc(OC(=O)c3ccc(N=C(N)N)cc3)ccc2c1,-0.783% [at 42.4 µM] (inactive),
O=C(O[C@@H]1Cc2c(O)cc(O)cc2O[C@@H]1c1cc(O)c(O)c(O)c1)c1cc(O)c(O)c(O)c1,,inactive
O=c1[nH]cnc2[nH]ncc12,,inactive
CC(=O)OCCc1ccccc1,-0.589% (inactive),
CC(=O)N(O)CCCCCNC(=O)CCC(=O)N(O)CCCCCNC(=O)CCC(=O)N(O)CCCCCN,1.69% [at 42.4 µM] (inactive),
